Hits are enriched below; roughly 6% of the tested compounds scored in any of these assays.
D3 ag: D3 dopamine receptor (human) agonism. D3R DiscoveRx beta-arrestin cells, luminescence, 90 min. P35462. 410,000 tested, 0.58% active. AID 652048. max activation, %; in the data active = max activation above about 30%; note: 0% is about no effect
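Cells at 1500/well, incubated overnight, then treated with pinned compounds (dopamine as control) for 90 min at 37 degrees C. DiscoveRx reagent added for 30 - 60 minutes at room temperature; luminescence read.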
D1 agonist: human D1 receptor agonism; P21728; HEK293 T-REx D1 cells, calcium flux, agonist mode; activation, % at 2 µM; 360,000 tested, 1% active; AID 504660; in the data active = activation above about 30%; note: 0% is about no effect
Target sequence (P21728 whole entry, looked up): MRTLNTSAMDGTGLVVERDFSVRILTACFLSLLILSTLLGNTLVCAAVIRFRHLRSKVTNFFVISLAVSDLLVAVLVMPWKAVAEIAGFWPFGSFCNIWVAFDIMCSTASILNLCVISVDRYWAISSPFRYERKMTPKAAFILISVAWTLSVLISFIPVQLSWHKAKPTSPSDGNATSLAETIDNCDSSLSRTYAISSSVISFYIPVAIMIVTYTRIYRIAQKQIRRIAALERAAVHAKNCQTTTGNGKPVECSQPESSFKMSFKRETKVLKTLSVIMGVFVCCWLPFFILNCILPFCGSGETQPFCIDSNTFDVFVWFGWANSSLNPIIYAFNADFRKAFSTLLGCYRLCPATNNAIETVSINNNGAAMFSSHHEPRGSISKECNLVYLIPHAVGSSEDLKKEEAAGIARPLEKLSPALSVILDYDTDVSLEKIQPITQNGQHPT
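Tetracycline-induced HEK293 TREx D1 cells, force-coupled to calcium signalling, were dye-loaded with a no-wash calcium kit. Compound was pin-added after a 10 s baseline. Fluorescence was read kinetically at 1 cycle/s for 180 s, with calcium rises flagged as agonism.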
D1 antagonist: antagonists of human D1 dopamine receptor; activity change, negative = inhibition, % at 10 µM; 360,000 tested, 3.2% active; HEK293 TREx D1 cells, calcium flux, dopamine EC80; stronger effect = lower value; AID 504652; P21728; in the data active = activity change below about -30%; note: % is set by controls: 0 for no effect and ±100 for the full control effect
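Using tetracycline-induced force-coupled D1 Hek293 cells and a calcium dye, signals were followed for 180 s after compound, then for 180 s after EC80 dopamine, to detect inhibitors.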
D1 potentiator: enhances dopamine response at the human D1 receptor. P21728. HEK293 TREx D1 cells, calcium flux, dopamine EC20 potentiation. potentiation, % at 10 µM. 360,000 tested, 0.036% active; in the data active = potentiation above about 30%; note: 0% is about no effect
DRD3 antagonist: D3 dopamine receptor (human) antagonism. max response, negative = inhibition, %. 360,000 tested, 2.5% active. P35462. D3R cells, DiscoveRx beta-arrestin luminescence, antagonist mode; stronger effect = lower value. AID 652054; in the data active = max response below about -50%; note: % is set by controls: 0 for no effect and ±100 for the full control effect
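Cells plated overnight at 1500 cells/well, then exposed to library compounds with dopamine controls for 90 minutes at 37 degrees C. DiscoveRx reagent added for 30–60 minutes at room temperature; luminescence read, quantitative HTS format.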
An asterisk follows results filed as active; x = no result shown.

SMILES | D3 ag | D1 agonist | D1 antagonist | D1 potentiator | DRD3 antagonist
COc1ccc(N2CCN(S(=O)(=O)c3ccc(OC)c(-c4noc(C)n4)c3)CC2)cc1 | -10.2 | 2.5 | 10.6 | 0.2 | x
CCn1c(O)c(C2=c3ccccc3=NC2=O)c2cc(Br)ccc21 | -6.8 | 1.5 | -10.0 | -7.2 | -80.3*
CCOc1ccc(CNC(=O)c2ccc(-c3nc(CS(=O)(=O)c4ccccc4)c(C)o3)cc2)cc1 | -16.3 | 0.6 | -3.3 | 2.1 | x
O=[N+]([O-])c1cc([N+](=O)[O-])c2cc3ccccc3nc2c1 | -27.6 | 2.9 | 0.7 | 4.5 | -79.9*
O=[N+]([O-])c1ccccc1S(=O)(=O)Nc1nc2ccccc2s1 | -10.6 | 5.2 | 5.5 | 8.5 | -14.1
O=[N+]([O-])c1cccc(/C=N\N2CCN(Cc3ccccc3Cl)CC2)c1 | -0.8 | 3.6 | 5.2 | -3.6 | -77.9*
Cc1ccc(NC(=O)C2CCN(S(=O)(=O)c3ccc4c(c3)OCCCO4)CC2)nc1 | -6.3 | 2.3 | -33.0* | -7.1 | -20.5
COc1ccc(OC)c(CCNC(=O)Cn2sc3nc(C)cc(C)c3c2=O)c1 | x | 3.1 | -47.8* | -10.1 | x
Cc1ccc(CSCC(=O)N(C)CC(=O)Nc2ccccc2Cl)cc1 | 0.2 | 1.1 | -33.0* | -4.7 | -10.0
CN(C)c1ccc(C(=O)Nc2nnc(C3=COCCO3)o2)cc1 | -4.4 | 2.0 | -8.5 | -2.5 | 3.6
c1ccc2c(c1)nc1n2C2(N3CCOCC3)CCCC2C1N1CCOCC1 (configuration not stated) | -17.0 | 46.6* | 0.5 | 1.9 | -27.8
Cc1ccc(C(=O)n2nc(C)c(S(=O)(=O)N3CCCCCC3)c2C)cc1 | -11.2 | 5.4 | -11.7 | -1.6 | x
COc1cc(-c2ccc3oc(-c4ccsc4)c(C#CC4(O)CCCCC4)c3c2)cc(OC)c1OC | 36.2* | x | x | x | 77.0
O=S1(=O)c2ccccc2N(Cc2ccccc2F)c2ccccc21 | -8.7 | 12.6 | 2.9 | -4.0 | x
O=C(CSc1nc2scc(-c3ccco3)c2c(=O)n1-c1ccccc1)N1CCOCC1 | 30.7* | -0.7 | 10.0 | 5.7 | 12.3
OC(CNCc1ccccc1)c1ccccc1 (configuration not stated) | -18.1 | 3.0 | 5.7 | -2.3 | 9.5
O=[N+]([O-])c1cccc(CN2CCN(c3ncccn3)CC2)c1 | 0.5 | 3.6 | -7.2 | 24.5 | -14.2
Cc1cccnc1C(NC(=O)C1CCN(CCOc2ccc(F)cc2)CC1)c1ccc(Cl)cc1 (configuration not stated) | -22.0 | x | x | x | 0.0
COc1ccc(-n2c(SCC(=O)Nc3ccc(C)cc3)nc(O)c(Cc3ccccc3)c2=O)cc1 | 4.9 | 6.1 | -51.5* | 0.7 | 22.3
Cc1ccc(NC(=O)CN2C(=O)CCn3nc(-c4cccn4C)cc32)c(Cl)c1 | -3.6 | -1.0 | 9.3 | -4.2 | x
C=C(C)COc1cc2oc(=O)c(CC(=O)N3C[C@H]4C[C@@H](C3)c3cccc(=O)n3C4)c(C)c2cc1Cl | 32.7* | 0.2 | -7.0 | -0.2 | -21.3
COc1cc2c(cc1OC)C1O[C@](CCCCN3C(=O)c4ccccc4C3=O)(C2)Oc2cc(C)n(Cc3ccccc3)c(=O)c21 | x | 0.3 | -3.6 | -3.3 | x
Cc1cc(=O)[nH]c2c(C)cc(S(=O)(=O)NCc3ccccc3)cc12 | 0.0 | 3.4 | -39.3* | -2.6 | 7.3
NS(=O)(=O)c1ccc(CCNC(=O)c2ccc3nc(CCc4ccccc4)oc3c2)cc1 | 6.1 | -0.1 | 7.9 | -3.5 | x
CCCn1ncc([C@@H]2C[C@H]3CN(Cc4cccc(Cl)c4)C(=O)[C@]34CCCN24)c1C | -4.4 | 0.0 | -31.0* | -0.2 | -10.0
SMILES | D3 ag | D1 agonist | D1 antagonist | D1 potentiator | DRD3 antagonist
CCOc1ccc(CC(=O)Nc2cccc(-c3nc4cccnc4s3)c2C)cc1 | -7.0 | 4.0 | -24.4 | 1.1 | x
C=CCn1cc(CN2CCC(C(=O)Nc3cccc(-c4cccc(Cl)c4)c3)CC2)c(C)n1 | -4.8 | 27.0 | -35.0* | -16.6 | -11.4
CCOC(=O)c1c(S(=O)(=O)NCC(=O)Nc2cccc(SC)c2)c(C)n(C)c1C | -6.4 | 1.2 | -6.2 | -0.7 | x
O=C(NC1CC(=O)N(c2ccc(F)cc2)C1)c1ccc(S(=O)(=O)N2CCOCC2)cc1 (configuration not stated) | -2.4 | 2.2 | x | -0.9 | x
Cc1ccc(Cl)cc1NC(=O)c1ccc(NC(=O)N2CCSc3ncccc32)cc1 | 5.8 | 0.3 | -15.9 | -3.6 | x
Cn1c(-c2c(N)n(CCCc3ccccc3)c3nc4ccccc4nc23)nc2ccccc21 | 3.6 | 51.6* | 2.6 | -4.7 | 14.3
c1ccc2c(c1)CCN(c1ncnc3c1[nH]c1ccccc13)C2 | 2.1 | 8.4 | -12.7 | 1.6 | -52.5*
O=C(Nc1ccc2oc(-c3ccncc3)nc2c1)c1ccccc1Cl | 6.2 | 2.5 | -71.4* | 0.3 | x
CCCn1c(=O)c(C(=O)NCc2ccccc2)c(O)c2ccccc21 | 8.1 | 8.6 | 19.5 | -3.6 | 23.5
Cc1ccnc(NS(=O)(=O)c2ccc(NC(=O)C(C)(C)Oc3ccc(Cl)cc3)cc2)n1 | 2.4 | 3.5 | -1.4 | -4.1 | x
Cc1[nH]c(C)c(S(=O)(=O)Nc2cccc(Cl)c2C)c1C(=O)N1CCCC1 | -2.9 | -0.9 | 3.9 | -8.8 | -65.1*
Cc1ccc(-n2nc(C(=O)Nc3ccc(F)cc3Cl)c(=O)n(C)c2=O)cc1 | 3.9 | 3.4 | 7.3 | -2.2 | x
COc1cccc(Cn2c(=O)n(CC3CCC(C(=O)N4CCCCC4)CC3)c(=O)c3sccc32)c1 (configuration not stated) | 8.5 | 10.2 | 9.4 | -2.4 | x
CC(C)CC(=O)Nc1ccnn1C1CCN(C(=O)c2ccc(F)cc2Cl)CC1 | -4.0 | 2.0 | 2.5 | 5.5 | -23.8
CCOc1ccc(CC(=O)NC2CC(=O)N(c3ccc4c(c3)OCCO4)C2)cc1 (configuration not stated) | 4.6 | -2.5 | x | -1.1 | x
Cc1ccc(Nc2nnc(C3C(=O)N(C)C4(C)CC3c3cc(Br)ccc3O4)s2)cc1 (configuration not stated) | 1.8 | 35.7* | 8.3 | 8.7 | -21.1
COCCCn1c(C(=O)NCCN2CCOCC2)cc2c(=O)n3cccc(C)c3nc21 | 1.7 | 0.9 | -1.4 | 2.4 | -54.2*
Cc1ccc2oc(=O)c3cc(C(=O)NCCCN4CCc5ccccc5C4)sc3c2c1 | -12.9 | -2.8 | -1.1 | -1.7 | -55.5*
CN(c1ccc(Cl)cc1)S(=O)(=O)c1nnc(NC(=O)c2ccco2)s1 | -1.1 | -0.4 | -5.5 | -1.3 | -72.1*
Cc1cc(C)c(NC(=O)c2ccc(CN3CCc4ccccc4C3)cc2)c(C)c1 | -10.7 | 1.3 | -6.4 | -6.7 | -52.8*
COc1ccc(CCN(C)CC(O)COC(c2ccc(F)cc2)c2ccc(F)cc2)cc1OC (configuration not stated) | -20.1 | 32.8* | -26.6 | -18.9 | -61.2*
CCc1cccc(NC(=O)Nc2cccs2)c1 | 0.9 | 9.7 | -18.7 | -9.1 | 0.0
Cc1ccnc2nc(NC(=O)c3ccco3)nn12 | -2.4 | 0.5 | -4.8 | 1.6 | -66.1*
CCN(Cc1ccccc1)C(=O)CN1C(=O)COc2ccc(S(=O)(=O)N3CCOCC3)cc21 | 9.0 | -0.1 | 0.8 | -2.9 | x
CCOC(=O)C1CCN(C(=O)C2CCN(c3nnc(C)c4c(C)n(-c5ccccc5)nc34)CC2)CC1 | 2.2 | 2.7 | 13.3 | -0.8 | x
O=C(NCC(c1cccnc1)N1CCN(c2ccccc2F)CC1)c1ccco1 (configuration not stated) | 1.8 | 0.0 | -7.2 | 1.8 | 6.3
COc1cccc(C2C(C(=O)Nc3ccc(C)cc3C)=C(C)Nc3c(C(=O)Nc4cccc(C)c4)cnn32)c1OC (configuration not stated) | -0.1 | 3.2 | 11.7 | -7.3 | x
Cc1sc2nc(C)n(/N=C/c3ccc(O)cc3O)c(=O)c2c1C | 0.9 | 14.4 | -83.9* | -7.2 | 20.5
